# A selection: hits, their analogues and other compounds. The true share with any hit is near 6%.
# D1 antagonist: antagonists of human D1 dopamine receptor; P21728; HEK293 TREx D1 cells, calcium flux, dopamine EC80; hits give low values; hit rate 3.2% among 360,000; activity change, negative = inhibition, % at 10 µM; in the data active = activity change below about -30%; also: % is scaled to controls: 0 for no effect and ±100 for the full control effect
# Target sequence (P21728 whole entry, looked up): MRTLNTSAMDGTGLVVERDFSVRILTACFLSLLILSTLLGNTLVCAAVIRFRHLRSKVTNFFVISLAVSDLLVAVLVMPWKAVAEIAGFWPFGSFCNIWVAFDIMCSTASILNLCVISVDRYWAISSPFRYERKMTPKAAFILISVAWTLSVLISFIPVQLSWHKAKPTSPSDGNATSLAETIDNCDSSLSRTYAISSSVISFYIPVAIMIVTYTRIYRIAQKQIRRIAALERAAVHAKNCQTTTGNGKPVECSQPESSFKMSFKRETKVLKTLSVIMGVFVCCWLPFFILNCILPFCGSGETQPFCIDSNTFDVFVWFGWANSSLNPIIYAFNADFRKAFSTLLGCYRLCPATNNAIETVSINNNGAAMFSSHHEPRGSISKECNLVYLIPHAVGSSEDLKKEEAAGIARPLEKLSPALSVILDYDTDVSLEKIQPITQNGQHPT
#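 Compound effects on dopamine-evoked calcium signalling were measured in tetracycline-induced HEK293 Trex D1 cells. Dopamine at EC80 followed a 180 s compound pre-read, and fluorescence was tracked kinetically for 180 s more.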
# D1 agonist: agonists of human D1 dopamine receptor | activation, % at 2 µM | hit rate 1% among 360,000 | HEK293 T-REx D1 cells, calcium flux, agonist mode | P21728; in the data active = activation above about 30%; also: 0% is about no effect
#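 Inducible HEK293 T-REx D1 cells, force-coupled to calcium signalling, were plated at 4000 cells/well with tetracycline and held overnight at 30 C. After no-wash calcium dye loading, compound-evoked calcium rise over 180 s flagged agonists.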
# D3 antag: blocks the human D3 dopamine receptor. D3R cells, DiscoveRx beta-arrestin luminescence, antagonist mode; hits give low values. max response, negative = inhibition, %. AID 652054. hit rate 2.5% among 360,000; in the data active = max response below about -50%; inconclusive = no clear call, values can overlap the other calls; also: % is scaled to controls: 0 for no effect and ±100 for the full control effect
#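 Cells plated overnight at 1500 cells/well, then exposed to library compounds with dopamine controls for 90 minutes at 37 degrees C. DiscoveRx reagent added for 30–60 minutes at room temperature; luminescence read, quantitative HTS format.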
# D1 PAM: human D1 dopamine receptor positive modulation; P21728; potentiation, % at 10 µM; HEK293 TREx D1 cells, calcium flux, dopamine EC20 potentiation; hit rate 0.036% among 360,000; in the data active = potentiation above about 30%; also: 0% is about no effect
# D3 ag: agonists of human D3 dopamine receptor | D3R DiscoveRx beta-arrestin cells, luminescence, 90 min | max activation, % | hit rate 0.58% among 410,000 | AID 652048; in the data active = max activation above about 30%; also: 0% is about no effect
#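 Agonist mode: compounds and dopamine controls were applied to plated cells for 90 min at 37 degrees C after an overnight attachment at 1500 cells/well. Luminescent read-out followed 30 - 60 minutes at room temperature with DiscoveRx detection reagent.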
# * = called active by the depositor; ? = inconclusive; . = not tested or not shown; ! = not active in a repeat.
SMILES,D1 antagonist,D1 agonist,D3 antag,D1 PAM,D3 ag
COc1cc(CNc2ncc(-c3ccc(Br)cc3)n2C)cc(OC)c1OC,-25.8,3.1,?,-5.7,-25.6
CCN(CC)CCOC(=O)c1c(C)oc2ccc(O)cc12,-2.7,2.2,-71.6*,-4.0,-15.3
Cn1cccc1-c1cc2n(n1)CCC(=O)N2CCCC(=O)NCc1ccc(F)cc1,3.4,0.6,.,0.5,-6.0
CN(C)S(=O)(=O)Oc1ccsc1C(=O)Nc1cccc(Cl)c1,-41.5*,-0.5,5.1,-2.2,2.7
Cc1ccc(S(=O)(=O)/N=C2/NC(=O)/C(=C/c3cccnc3)S2)cc1,-35.4*,2.5,0.0,2.4,-7.6
COC(=O)c1ccc(CSc2nc3c([nH]c4ccccc43)c(=O)n2-c2cccc(OC)c2)o1,-61.7*,0.8,.,-5.2,6.5
Brc1ccc(CNc2nc3ccccc3n2CCN2CCCCC2)cc1,-19.0,5.5,?,-6.5,-22.3
CCN(C(=O)c1cc2c(=O)n3cccc(C)c3nc2s1)c1ccc(C)c(C)c1,-12.2,-2.7,.,0.7,5.0
O=C1c2cccc3c(N4CCCCC4)ccc(c23)C(=O)N1c1ccccc1O,-3.6,203.6*,-1.1,4.0,9.3
Cc1ccc(N(CC(=O)N2CCOCC2)S(=O)(=O)c2ccccc2)cc1,-5.9,0.9,4.6,-9.7,1.8
Cc1cc(C)n2cc(CSCC(=O)O)nc2n1,-35.1*,0.4,11.3,-6.2,3.7
O=C(COC(=O)CCC(=O)c1cccs1)NCc1ccccc1,-22.5,0.5,8.2,-3.9,1.1
O=C(Nc1c(F)cccc1F)c1ccc2c(c1)CCN2S(=O)(=O)c1ccccc1,0.7,8.3,-1.3,-0.3,4.6
Nc1nonc1-n1nnc(C(=O)N/N=C/c2ccncc2)c1CSc1ccccc1,-47.3*,17.6,-0.4,-4.2,3.6
CCCOc1ccc(NC(=O)CC2C(=O)N(c3cccc(C)c3)C(=O)N2CCc2ccncc2)cc1 (stereo not given),0.5,0.5,.,-2.6,-17.0
O=C1Nc2ccc(F)cc2C12Nc1ccccc1-c1nnc(SCc3ccccc3)nc1O2 (stereo not given),.,.,-80.6*,.,-37.4
CCn1cc(CN2CCC(C(=O)Nc3cccc(-c4cscn4)c3)CC2)cn1,-0.2,2.1,0.0,1.1,-21.7
CNCc1c(OCc2ccccc2F)ccc2ccccc12,-81.0*,38.6*,?,-2.9,-10.0
COc1ccc(S(=O)(=O)Nc2c(C)nn(C)c2C)cc1Br,.,.,21.1,.,-1.6
O=C(/C=C/c1cccc(F)c1)OCC(=O)N1CCc2ccccc21,.,.,1.0,.,0.2
Cc1ccc(-c2c(C(=O)N/N=C/c3ccco3)nnn2-c2nonc2N)cc1,31.4,94.4*,-18.0,6.9,-5.7
Nc1nonc1-n1nnc(C(=O)N/N=C/c2cccs2)c1-c1ccc2c(c1)OCO2,25.3,102.1*,-6.3,4.7,-8.0
O=C(Nn1cnc2ccccc2c1=O)C1CCCCC1,-30.4*,2.8,9.2,0.6,-5.8
CCN1/C(=C\C(=S)Nc2ccccc2)Sc2ccccc21,-4.5,6.6,-14.3,-2.3,2.5
Cc1cc(C)cc(NC(=O)c2nnn(Cc3cc(C)ccc3C)c2N)c1,-43.9*,9.7,?,0.0,-9.3
SMILES,D1 antagonist,D1 agonist,D3 antag,D1 PAM,D3 ag
O=C(O)C1CCN(c2ccc(S(=O)(=O)N3CCOCC3)cc2[N+](=O)[O-])CC1,-23.8,4.3,-14.2,-4.2,-1.8
CCn1cc(Cl)c(C(=O)Nc2ccccc2C(N)=O)n1,0.0,3.4,-20.0,4.7,47.6*
COc1cccc(NC(=O)Nc2cccs2)c1,-9.9,6.6,1.8,-3.4,3.1
CCOCCCNC(=O)C(NC(=O)Cc1cccs1)c1ccc(C)cc1 (stereo not given),-43.7*,0.9,-24.8,-3.0,-2.2
COc1ccc(CC(N)c2csc(NC(=O)Nc3ccccc3C(C)C)n2)cc1 (stereo not given),.,.,-54.5*,.,-12.5
CCOC(=O)C1(CCc2ccccc2)CCN(Cc2ccccn2)CC1,-11.1,4.6,-18.7,-3.7,-16.8
CCOc1ccc(NC(=O)C2CCN(S(=O)(=O)c3c(C)noc3/C=C/c3ccco3)CC2)cc1,0.3,3.7,.,9.8,-2.0
C#CCOCCOCCOCCNc1nc(N2CCN(C(=O)Cn3cc(CCO)nn3)CC2)nc(N2CCN(C(=O)[C@H]([C@@H](C)CC)n3cc(CCCN=C(N)N)nn3)CC2)n1,.,.,-2.9,.,52.8*
Cc1c(NC(=O)c2ccc(NC(=O)C3CC3)cc2)cccc1C(=O)O,5.7,2.4,4.6,-4.0,-0.7
CCCCc1ncc(CN2CCC(n3nccc3NC(=O)c3ccccc3Cl)CC2)[nH]1,-9.5,1.0,3.2,7.4,-5.4
Cc1cc(C(F)(F)F)n2ncc(C(=O)O)c2n1,-31.0*,4.4,13.0,.,1.7
Cc1ccc(C)c(N2CCN(CCCNC(=O)C3COc4ccccc4C3)CC2)c1 (stereo not given),-26.1,63.3*,.,-0.1,-17.1
CCCCNc1c(N2CCN(C(=O)OCC)CC2)c(=O)c1=O,-9.0,-1.5,-15.2,-1.9,0.8
CC(=O)c1ccc(OCc2cc(C(=O)N(C)C3CCOC3)no2)cc1 (stereo not given),0.8,2.0,0.9,-10.3,2.6
Cn1cc(/C=C2\SC(=S)N(NC(=O)c3ccccc3)C2=O)c2ccccc21,-12.0,74.6*,2.1,-0.5,1.6
CCC(C(=O)NC1CCN(C)CC1)c1ccccc1 (stereo not given),0.9,3.0,1.4,-6.1,2.7
Cc1ccc(C(=O)CSc2nc(-c3ccccc3)ccc2C#N)cc1,-10.8,35.9*,0.7,-2.2,17.9
O=C(CCc1ccccc1)NNC(=S)NC(=O)c1ccccc1,-9.1,1.0,0.1,-10.2,-8.4
COc1ccc(OC)c(NC(=O)c2c(NCc3ccc(N(C)C)cc3)sc3c2CCCC3)c1,5.2,0.6,.,1.6,1.7
CCOC(=O)c1scc(-c2ccc(C)cc2)c1S(=O)(=O)Nc1cccc(CC)c1,2.9,23.1,.,-5.0,-8.2
CCn1c(O)c(N=NC(=O)CNC(=O)c2cccnc2)c2ccccc21,.,.,-16.2,.,-4.0
CCC(CC)C(=O)Nc1ccc(-c2cn3cccnc3n2)cc1,-31.5*!,0.0,-4.8,-4.4,-2.6
CCCCCc1ccc(C(=O)CCCC)c(=S)[nH]1,-21.1,6.1,-25.8,-1.2,30.5*
CCOC(=O)C1=CN(Cc2ccco2)S(=O)(=O)N(CC)C1c1ccc(C(F)(F)F)cc1 (stereo not given),.,.,-10.1,.,-6.4
COc1ccc2nc3sc(C(=O)NCCN4CCc5ccccc5C4)cc3cc2c1,-4.1,0.9,-67.7*,9.8,-51.0
OC(CNCc1ccccc1)c1ccccc1 (stereo not given),5.7,3.0,9.5,-2.3,-18.1

# High-throughput results (PubChem BioAssay)
